# From PubChem BioAssay AID743360 (Molecular Libraries Program, Specialized Chemistry Center, …, 2014)
# Values without a mark were called inactive. The source made the active and inactive calls.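 The calls were made as follows: active = calcium retention capacity relative to untreated control above about 1.1 ratio (limit read from the data); inactive = the rest.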
# Experiment: mitochondrial Ca2+ retention capacity increase – biochemical, dry powder samples, uHTS hits, Calcium Green-5N, dose response (AID 743360)
# Details: isolated mitochondria, Ca retention capacity
row,SMILES,CRC/CRC0 ratio at 12.5 uM (higher = more inhibition)
1,COc1ccc(Cl)cc1C(=O)Nc1ccc(N(C)C)cc1,1.18 (active)
2,O=C(Nc1cccc(Cl)c1Cl)c1cc(-c2cccc(O)c2)on1,4 (active)
3,COc1ccccc1C(=O)Nc1ccc(CN2CCCCC2)cc1,1.05
4,O=S(=O)(Nc1ccc(CCN2CCCCC2)cc1)c1cccc(Cl)c1,1.12 (active)
5,COc1ccccc1C(=O)Nc1ccc(C(=O)N2CCCCC2)cc1,> 1
6,COc1ccc(Cl)cc1C(=O)Nc1ccc(CCN2CCN(C(=O)OC(C)(C)C)CC2)cc1,1.37 (active)
7,O=C(Nc1cccc(Cl)c1)c1cc(-c2ccc(Cl)cc2)on1,> 1
8,O=S(=O)(Nc1ccc(CN2CCCCC2)cc1)c1cc(Cl)cc(Cl)c1,1.07
9,COc1ccc(Cl)cc1S(=O)(=O)Nc1ccc(CCN2CCCCC2)cc1,1.07
10,COc1ccc(Cl)cc1C(=O)Nc1ccc(N2CCCCC2)cc1,1.05
11,Cc1ccc(NC(=O)c2cc(-c3cccc(O)c3)on2)cc1Cl,2.58 (active)
12,COc1ccc(Cl)c(C(=O)Nc2ccc(CN3CCOCC3)cc2)c1,1.03
13,COc1ccc(NC(=O)c2cc(-c3cccc(O)c3)on2)cc1Cl,3.26 (active)
14,CN1CCN(c2ccc(NC(=O)c3ccc(OCc4ccccc4)cc3)cc2)CC1,1.08
15,CC1(C)CCN(CCCC(=O)c2ccc(Br)cc2)CC1,1.1 (active)
16,Cc1cc(NC(=O)c2cc(-c3ccc(F)cc3)on2)no1,> 1
17,CCN(CC)c1ccc(NC(=O)c2ccc(OC)c(Cl)c2)cc1,0.976
